What all share (assay type): functional
The test system of assay [1] is Plasmodium falciparum. Description: GSK_TCMDC: Inhibition of Plasmodium falciparum 3D7 in whole red blood cells, using parasite LDH activity as an index of growth. Test compounds present at 2uM.
In assay [2] the test system is Plasmodium falciparum. Kind of assay: GSK_TCMDC: Inhibition of Plasmodium falciparum Dd2 in whole red blood cells, using parasite LDH activity as an index of growth. Test compounds present at 2uM.
In assay [3] the test system is HepG2. Description: GSK_TCMDC: Percent inhibition of human HepG2 cell line. Test compounds present at 10uM.

The structures appear in SMILES notation.

`O=C(Nc1ccc(OC2CCN(Cc3ccccc3)CC2)c(Cl)c1)c1ccsc1.O=C(O)C(F)(F)F`: the Inhibition was found to be 87% in assay [1], 92% in assay [2] and 3% in assay [3].

Regarding `CCOCc1cnc(C)nc1CNC(=O)c1c(C)[nH]c2ccc(C)cc12`, the figures for the Inhibition in assay [1], in assay [2] and in assay [3] were 84%, 65% and 8%, respectively.

Regarding `COc1cccc(-c2nn(C)c3sc(C(=O)NCCN(C)Cc4ccccc4)cc23)c1`, the Inhibition in assay [1] is 92%; in assay [2] it was 26%; in assay [3] it was 21%.

For the compound `CCCC(=O)c1cnc2c(I)cccc2c1Nc1ccccc1C`, the Inhibition in assay [1] was determined as 90%; in assay [2], 26%; in assay [3] it was 7%.

Take `Cc1cc(Nc2ncc(Cl)c(Nc3ccccc3C(N)=O)n2)n[nH]1`: the values for the Inhibition in assay [1], in assay [2] and in assay [3] were 98%, 96% and 70%, respectively.

For the compound `CCc1cn(CCS(C)(=O)=O)c2ccc(C(=O)N[C@@H](Cc3ccccc3)[C@H](O)CNC(C)(C)CCCC(C)C)cc12.O=CO`, the Inhibition in assay [1] came out at 87%; in assay [2] it was 96%; in assay [3] it was 16%.

`CC1CN(c2nc(NCCc3ccc(O)cc3)nc(NCc3ccccc3-c3ccc(C(F)(F)F)cc3)n2)CC(C)N1` (centres undefined): the Inhibition in assay [1] is listed as 100%; in assay [2], 68%; in assay [3], 24%.

Consider `Cc1cc(NCCCN2CCCC2=O)n2c(nc3ccccc32)c1C#N`, for which the Inhibition in assay [1] was 93%; in assay [2] it was 48%; in assay [3], 4%.

`O=C(c1ccc(-c2ccc(-c3nc4cc(C(F)(F)F)ccc4[nH]3)s2)cc1)N1CCN(CCc2ccccc2)CC1`: the Inhibition turned out to be 98% in assay [1], 60% in assay [2] and 23% in assay [3].

Consider `CN1CCN(c2ccc(-c3cc(-c4cc(F)c(F)c(F)c4)cnc3N)cc2)CC1`, for which the figures for the Inhibition in assay [1], in assay [2] and in assay [3] were 88%, 12% and 58%, respectively.

Take `Cc1cnc(N2CCN(CCCN3CCCC3)CC2)nc1Oc1ccc(-n2ccnc2)cc1.O=C(O)C(F)(F)F`: the Inhibition in assay [1] worked out at 99%; in assay [2], 82%; in assay [3], 12%.

In the case of `CCN(CC)CCCC(C)Nc1c(-c2ccc(Br)cc2)cnc2ccccc12` (centres undefined), the Inhibition in assay [1] stood at 100%; in assay [2], 95%; in assay [3] it was 7%.

On to `O=C(Nc1ccc(C(F)(F)F)cc1)c1ccc(S(=O)(=O)NC2CCN(Cc3ccccc3)C2)cc1.O=C(O)C(F)(F)F` (centres undefined), for which the Inhibition is 100% in assay [1], 5% in assay [2] and 42% in assay [3].

For `Cc1nc(-c2ccc3c(c2)CCN(CCC2CCC(NC(=O)c4cc5cccc(Cl)c5[nH]4)CC2)CC3)no1.Cl` (centres undefined), the Inhibition amounted to 100% in assay [1], 46% in assay [2] and 36% in assay [3].

For the compound `CC(=O)N(C)c1cccc(C(=O)Nc2cccc(-c3cccc(-c4nc5cc(C(F)(F)F)ccc5[nH]4)c3)c2)c1`, the Inhibition is on record as 97% in assay [1], 41% in assay [2] and 49% in assay [3].

On to `CC(C)CNCc1cccc(-c2cccc(CN(CCN(C)C)C(=O)NCCc3ccccc3)c2)c1.O=C(O)C(F)(F)F`, for which the results for the Inhibition in assay [1], in assay [2] and in assay [3] were 99%, 83% and 84%, respectively.

Regarding `Cc1cc(N2CCN(C)CC2)nc2ccc(NC(=O)c3cccc(N(C)C)c3)cc12`, the Inhibition in assay [1] is 85%; in assay [2], 23%; in assay [3], 9%.

With `CCCCCCc1cc2cc(-c3csc(C=Cc4ccccc4)n3)c(=O)oc2cc1O`, the Inhibition in assay [1] was 96%; in assay [2], 75%; in assay [3] it was 17%.

For the compound `COc1nc2c(N3CCN(CCNCc4ccc5c(n4)NC(=O)CO5)CC3)ccnc2cc1F.Cl`, the Inhibition in assay [1] came to 100%; in assay [2], 9%; in assay [3] it was 18%.

As for `Cc1noc(C)c1-c1cccc(CNCc2cccc(-c3ccc(-c4nc5cccc(C)c5[nH]4)s3)c2)c1.O=C(O)C(F)(F)F`, the Inhibition is listed as 100% in assay [1], 75% in assay [2] and 22% in assay [3].

For `Cc1ccc(S(=O)(=O)NC2=NC(=N)N(OCc3ccc(Cl)c(Cl)c3)C(C)(C)N2)cc1`, the Inhibition in assay [1] is reported as 88%; in assay [2], 0%; in assay [3], 0%.

Take `Cc1cccc(-c2cc3cc(Nc4ccnc5cc(-c6nccs6)ccc45)ccc3[nH]2)c1.Cl`: the Inhibition was found to be 100% in assay [1], 100% in assay [2] and 0% in assay [3].

Regarding `CCN1CCN(Cc2ccc3nc(-c4cc(C)n(Cc5cc(Cl)ccc5OCc5ccccc5)n4)[nH]c3c2)CC1.Cl`, the Inhibition was determined as 100% in assay [1], 97% in assay [2] and 11% in assay [3].

`Fc1ccc(Nc2ccnc3cc(-c4ccc(CN5CCOCC5)o4)ccc23)c(Cl)c1`: the figures for the Inhibition in assay [1], in assay [2] and in assay [3] were 100%, 100% and 42%, respectively.

As to `Fc1ccc2[nH]c(-c3ccc(-c4ccc(CNCC5CCCO5)cc4)cc3)nc2c1.O=C(O)C(F)(F)F` (centres undefined), the Inhibition in assay [1] is given as 100%; in assay [2], 100%; in assay [3], 26%.

For `COc1cccc(C2CCCN(CCCCNC(=O)c3ccc(NC(=O)c4ccc(Cl)cc4)cc3)C2)c1` (centres undefined), the Inhibition amounted to 95% in assay [1], 6% in assay [2] and 24% in assay [3].

For `Cc1cc2nc(-c3ccc(C(=O)NCc4cccc(F)c4)cc3)[nH]c2cc1C`, the Inhibition in assay [1] came to 91%; in assay [2], 6%; in assay [3] it was 0%.

As for `COc1ccc(C=NN=c2cc(C)[nH]c3ccc(C)cc23)c2ccccc12.Cl`, the Inhibition in assay [1] worked out at 94%; in assay [2], 55%; in assay [3], 28%.

These data come from ChEMBL document CHEMBL1157539, “Thousands of chemical starting points for antimalarial lead identification” (Nature, 2010).
